# Results published in PubChem BioAssay.
# Values joined by “and” are separate entries in the source; they are usually repeats but may differ in a detail not shown here. Identical values can stand only once. Active and inactive are the calls of the source. Cut-off read from the data, not from the text of the source, unless noted: active = inhibition above about 80%; inactive = the rest.
# Legend:
# [1] = growth inhibition, single agent or in combination, cell-based, chromothripsis tumors, cisplatin or BGB combos (AID 1671449); conditions: LFS_MB_P medulloblastoma cells;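 note: cells exposed for 96 hours; 0% = vehicle DMSO and 100% = killing by high DMSO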
# [2] = growth inhibition, single agent and combos, cell-based, chromothripsis tumors, cisplatin or BGB combos (AID 1671450); conditions: HDN33 neuroblastoma cells, stronger effect = higher value;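 note: cells exposed to compound for four days; 0% = vehicle DMSO and 100% = cell killing by high DMSO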
# [3] = growth inhibition, single agents and combos, ICB984, cell-based, cisplatin or BGB combos, synergistic combos for chromothripsis tumors (AID 1671451; call rule not given here;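 note: cells exposed for 96 hours before readout; 0% = vehicle DMSO and 100% = killing by high DMSO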); conditions: ICB984 medulloblastoma cells, drug combinations, stronger effect = higher value
# [4] = growth inhibition, single agents and combos, LFS_MB_1R, cell-based, cisplatin or BGB combos, synergistic combos for chromothripsis tumors (AID 1671452); conditions: LFS_MB_1R medulloblastoma cells, stronger effect = higher value;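 note: cells exposed for 96 hours before readout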
# [5] = growth inhibition, single agents and combos, HTB85, cell-based, BGB or cisplatin IC20 combos, synergistic combos for chromothripsis tumors (AID 1671453); conditions: HTB85 osteosarcoma cells, drug combinations, stronger effect = higher value;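 note: cells exposed for 96 hours before readout; 0% = vehicle DMSO and 100% = high DMSO killing control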
# [6] = growth inhibition, single agents and combos, CRL2098, cell-based, BGB or cisplatin IC20 combos, synergistic combos for chromothripsis tumors (AID 1671454); conditions: CRL2098 osteosarcoma cells, drug combinations, stronger effect = higher value;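 note: cells exposed for 96 h before readout; 0% = vehicle DMSO and 100% = killing by high DMSO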
# [7] = growth inhibition, single agents and combos, HD-MB03, cell-based, BGB or cisplatin IC20 combos, synergistic combos for chromothripsis tumors (AID 1671455; in the data active = inhibition above about 83%;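 note: 0% = vehicle DMSO and 100% = high DMSO as cytotoxic control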); conditions: HD-MB03 medulloblastoma cells, stronger effect = higher value
# [8] = growth inhibition, single agents and combos, UWB1.289, cell-based, BGB or cisplatin combos, synergistic combos for chromothripsis tumors (AID 1671456); conditions: UWB1.289 ovarian carcinoma cells, stronger effect = higher value;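 note: cells exposed to compound for four days; 0% = vehicle DMSO and 100% = killing by high DMSO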
# [9] = growth inhibition, single agents and combos, LFS_MB_2R, cell-based, cisplatin combos, synergistic combos for chromothripsis tumors (AID 1671457); conditions: LFS_MB_2R medulloblastoma cells, stronger effect = higher value;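 note: cells exposed to compound for four days before readout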
# [10] = growth inhibition, MDA-MB-436, cell-based, BGB or cisplatin combos, synergistic combos for chromothripsis tumors (AID 1671458; call rule not given here;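 note: cells exposed for 96 hours; 0% = vehicle DMSO and 100% = killing by high DMSO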); conditions: MDA-MB-436 breast carcinoma growth inhibition, drug combinations, stronger effect = higher value
# [11] = UWB1.289_BRCA1 ovarian cancer growth, cell-based, BGB or cisplatin combinations (AID 1671459); conditions: UWB1.289 BRCA1 ovarian carcinoma, drug combinations, stronger effect = higher value
# [12] = drug combination toxicity in non-malignant astrocytes – cell-based, BGB or cisplatin IC20 combos, cytotoxicity control for chromothriptic childhood tumor combination screen (AID 1671460); conditions: Human astrocytes, viability inhibition, drug combinations, at 0.5 µM, stronger effect = higher value;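 note: cells exposed to compounds for 96 hours before viability readout; 0% = vehicle and 100% = killing control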
# [13] = BT084 cell growth, single and combined drugs, ICGC_MB145, cisplatin and BGB IC40 combos (AID 1671461); conditions: BT084 medulloblastoma cells, drug combinations, stronger effect = higher value;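 note: cells exposed to drugs for 96 hours; 0% = vehicle DMSO and 100% = high DMSO full killing control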
# [14] = RCMB18 cell growth, single agent and combined, cisplatin and BGB IC40 combos (AID 1671462); conditions: RCMB18 medulloblastoma cells, stronger effect = higher value;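 note: cells exposed to compound for four days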
# [15] = CRL1545 cell growth, single agent and combined, cisplatin and BGB IC20 combos (AID 1671464); conditions: CRL1545 osteosarcoma cells, stronger effect = higher value;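 note: cells exposed to compound for 96 hours before readout; 0% = vehicle DMSO and 100% = high DMSO killing control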
# [16] = at 0.5 µM, stronger effect = higher value
# [17] = measured here: combination with BGB IC20, at 0.005 µM
# [18] = measured here: combination with BGB IC40, at 0.005 µM
# [19] = measured here: combination with BGB IC40, at 0.05 µM
# [20] = measured here: combination with cisplatin, at 0.5 µM, stronger effect = higher value
# [21] = measured here: combination with cisplatin, at 5 µM, stronger effect = higher value
# [22] = measured here: with BGB IC20 combination, at 0.5 µM
# [23] = measured here: with cisplatin IC20 combination, at 0.5 µM
# [24] = measured here: 5 uM single agent, at 5 µM
# [25] = measured here: combination with cisplatin, at 0.5 µM
# [26] = measured here: combination with cisplatin, at 5 µM
# [27] = measured here: with BGB IC20, at 0.5 µM
# [28] = measured here: with BGB IC20, at 5 µM
# [29] = measured here: with cisplatin IC20, at 0.5 µM
# [30] = measured here: with cisplatin IC20, at 5 µM
# [31] = measured here: combination with BGB at IC20, at 0.5 µM
# [32] = measured here: combination with cisplatin at IC20, at 0.5 µM
# [33] = measured here: combo with BGB at IC20, at 0.5 µM
# [34] = measured here: combo with cisplatin at IC20, at 0.5 µM
# [35] = measured here: inhibition with BGB combination, at 0.05 µM
# [36] = measured here: inhibition with cisplatin combination, at 0.05 µM
# [37] = measured here: BGB combination, at 0.5 µM
# [38] = measured here: BGB combination, at 5 µM
# [39] = measured here: cisplatin combination, at 0.5 µM
# [40] = measured here: cisplatin combination, at 5 µM
# [41] = BGB combination, concentration series, at 5 µM
# [42] = cisplatin combination, concentration series, at 5 µM
# [43] = measured here: combo with BGB IC20
# [44] = measured here: combo with cisplatin IC20
# [45] = cisplatin combination, at 0.5 µM
# [46] = measured here: BGB IC40 combination 0.05 uM, at 0.05 µM
compound,measurement,setting,value
Cc1cn(C2CC(O)C(COP(=O)(O)OP(=O)(O)OP(=O)(O)O)O2)c(=O)[nH]c1=O (stereo not drawn),inhibition,[1]; [16],-19.9% (inactive)
same,inhibition,[1]; [17],-8.93%
same,inhibition,[1]; [18],80.9%
same,inhibition,[1]; [19],0.344%
same,inhibition,[1]; [20],-42.6%
same,inhibition,[1]; [21],-12.4%
same,inhibition,"[2]; BGB combo, at 5 µM",-9.68%
same,inhibition,[2]; at 0.5 µM,4.14% (inactive)
same,inhibition,"[2]; cisplatin combo, at 5 µM",0.577%
same,inhibition,[2]; [22],-1.96%
same,inhibition,[2]; [23],7.93%
same,inhibition,"[2]; single agent, at 5 µM",1.73%
same,inhibition,"[3]; BGB IC20 combo, at 0.005 µM",10.7%
same,inhibition,"[3]; BGB IC40 combo, at 0.005 µM",17.3%
same,inhibition,"[3]; BGB IC40 combo, at 0.05 µM",24%
same,inhibition,[3]; at 0.5 µM,8.18% (inactive)
same,inhibition,"[3]; cisplatin combo, at 0.05 µM",20.3%
same,inhibition,"[3]; cisplatin combo, at 0.5 µM",3.65%
same,inhibition,"[3]; cisplatin combo, at 5 µM",-24.4%
same,inhibition,[3]; [24],4.13%
same,inhibition,[4]; at 0.5 µM,6.88% (inactive)
same,inhibition,[4]; [19],-1.92%
same,inhibition,[4]; [25],9.07%
same,inhibition,[4]; [26],4.13%
same,inhibition,[5]; at 0.5 µM,7.15% (inactive)
same,inhibition,[5]; [27],27.1%
same,inhibition,[5]; [28],13.2%
same,inhibition,[5]; [29],-5.05%
same,inhibition,[5]; [30],1.73%
same,inhibition,"[5]; single agent, at 5 µM",10.9%
same,inhibition,[6]; at 0.5 µM,6.85% (inactive)
same,inhibition,[6]; [31],-16.6%
same,inhibition,[6]; [32],29.2%
same,inhibition,[7]; at 0.5 µM,10.7% (inactive)
same,inhibition,[7]; [33],9.76%
same,inhibition,[7]; [34],8%
same,inhibition,[8]; at 0.5 µM,7.19% (inactive)
same,inhibition,[8]; [35],12.5%
same,inhibition,[8]; [36],-3.67%
same,inhibition,[9]; at 0.5 µM,0.97% (inactive)
same,inhibition,[9]; [25],8.52%
same,inhibition,[9]; [26],26.6%
same,inhibition,[10]; at 0.5 µM,2% (inactive)
same,inhibition,[10]; [37],-1.94%
same,inhibition,[10]; [38],2.66%
same,inhibition,[10]; [39],-0.048%
same,inhibition,[10]; [40],5.35%
same,inhibition,[11]; [41],5.28%
same,inhibition,[11]; at 0.5 µM,7.57% (inactive)
same,inhibition,[11]; [42],6.92%
same,inhibition,[12],2.58% (inactive)
same,inhibition,[12]; [43],-0.198%
same,inhibition,[12]; [44],3.8%
same,inhibition,[13]; at 0.5 µM,6.5% (inactive)
same,inhibition,[13]; [45],4.31%
same,inhibition,"[13]; cisplatin combination, at 5 µM",-28.2%
same,inhibition,[13]; [46],23.2%
same,inhibition,"[13]; single agent, at 5 µM",18.9%
same,inhibition,[14]; at 0.5 µM,-1.71% (inactive)
same,inhibition,"[14]; cisplatin combo, at 5 µM",-2.93%
same,inhibition,"[14]; measured here: BGB IC40 combination, at 0.05 µM",18.6%
same,inhibition,[14]; [25],-28.7%
same,inhibition,"[14]; single agent, at 5 µM",2.51%
same,inhibition,[15]; at 0.5 µM,12.4% (inactive)
same,inhibition,[15]; [22],17.1%
same,inhibition,[15]; [23],8.61%
same,inhibition,"[15]; single agent, at 0.05 µM",-33%
same,inhibition,"[15]; single agent, at 5 µM",-18%
Nc1nc(NC2CC2)c2ncn(C3C=CC(CO)C3)c2n1 (stereo not drawn),inhibition,[1]; [16],18.6% (inactive) and 9.78% (inactive)
same,inhibition,[1]; [17],-10.2% and -25.3%
same,inhibition,[1]; [18],-2.6% and -37.7%
same,inhibition,[1]; [19],-13.2% and -43.3%
same,inhibition,[1]; [20],0.791% and -12%
same,inhibition,[1]; [21],42.6% and 20.9%
same,inhibition,"[2]; BGB combo, at 5 µM",7.05% and 3.14%
same,inhibition,[2]; at 0.5 µM,-27.8% (inactive) and -12.2% (inactive)
same,inhibition,"[2]; cisplatin combo, at 5 µM",15.9% and 16.9%
same,inhibition,[2]; [22],-24.7% and -14%
same,inhibition,[2]; [23],-37.5% and -12%
same,inhibition,"[2]; single agent, at 5 µM",15.7% and 29.8%
same,inhibition,"[3]; BGB IC20 combo, at 0.005 µM",-32.2% and 1.07%
same,inhibition,"[3]; BGB IC40 combo, at 0.005 µM",-10% and -27%
same,inhibition,"[3]; BGB IC40 combo, at 0.05 µM",11.7% and 20.9%
same,inhibition,[3]; at 0.5 µM,-15.2% (inactive) and -19.6% (inactive)
same,inhibition,"[3]; cisplatin combo, at 0.05 µM",9.21% and 18%
same,inhibition,"[3]; cisplatin combo, at 0.5 µM",-8.32% and -16.8%
same,inhibition,"[3]; cisplatin combo, at 5 µM",-66.5% and -40.2%
same,inhibition,[3]; [24],-33.4% and -23.1%
same,inhibition,[4]; at 0.5 µM,-29.4% (inactive) and -14.1% (inactive)
same,inhibition,[4]; [19],-41.9% and -20.2%
same,inhibition,[4]; [25],-65.7% and -24.2%
same,inhibition,[4]; [26],10.3% and 37.7%
same,inhibition,[5]; at 0.5 µM,-22.4% (inactive) and -2.82% (inactive)
same,inhibition,[5]; [27],-29.8% and -5.83%
same,inhibition,[5]; [28],-10.5% and 18.8%
same,inhibition,[5]; [29],-25.7% and -8.4%
same,inhibition,[5]; [30],3.54% and 48.9%
same,inhibition,"[5]; single agent, at 5 µM",15.5% and 29.1%
same,inhibition,[6]; at 0.5 µM,-73.4% (inactive) and -21.7% (inactive)
same,inhibition,[6]; [31],-122% and -23.9%
same,inhibition,[6]; [32],-57% and -77.8%
same,inhibition,[7]; at 0.5 µM,-12.2% (inactive) and -6.69% (inactive)
same,inhibition,[7]; [33],-5.41% and -19.4%
same,inhibition,[7]; [34],-23.6% and 5.04%
same,inhibition,[8]; at 0.5 µM,-7.07% (inactive) and -1.31% (inactive)
same,inhibition,[8]; [35],-16.1% and -7.54%
same,inhibition,[8]; [36],-20.7% and -16.3%
same,inhibition,[9]; at 0.5 µM,-0.03% (inactive) and -16.7% (inactive)
same,inhibition,[9]; [25],2.24% and -15.7%
same,inhibition,[9]; [26],-15.7% and 24.3%
same,inhibition,[10]; at 0.5 µM,0.7% (inactive) and -5.22% (inactive)
same,inhibition,[10]; [37],5.51% and -4.19%
same,inhibition,[10]; [38],23.6% and 15.9%
same,inhibition,[10]; [39],-6.39% and -11.5%
same,inhibition,[10]; [40],25.3% and 12.2%
same,inhibition,[11]; [41],21.9% and 44.1%
same,inhibition,[11]; at 0.5 µM,-6.63% (inactive) and -4.62% (inactive)
same,inhibition,[11]; [42],36% and 67.6%
same,inhibition,[12],-19.5% (inactive) and 11.5% (inactive)
same,inhibition,[12]; [43],-10.8% and 10%
same,inhibition,[12]; [44],-38.1% and 8.23%
same,inhibition,[13]; at 0.5 µM,-4.33% (inactive) and -11.9% (inactive)
same,inhibition,[13]; [45],6.28% and -30.6%
same,inhibition,"[13]; cisplatin combination, at 5 µM",27.2% and 36.5%
same,inhibition,[13]; [46],4.8% and -24.4%
same,inhibition,"[13]; single agent, at 5 µM",29.7% and 30.5%
same,inhibition,[14]; at 0.5 µM,-22.8% (inactive) and -12.3% (inactive)
same,inhibition,"[14]; cisplatin combo, at 5 µM",15.1% and 15.7%
